Test results as given in PMC11006913.
Changes are numbered by the printed parent chain.

Assays:
Experiment in all cases: PBM; 200 nM protein, PBS
Details in all cases: dsDNA, one strand shown
SIX6 [1] = molecular target: T1, SIX6 (Homo sapiens, UniProt O95475 114-200, L167I)
T1 sequence: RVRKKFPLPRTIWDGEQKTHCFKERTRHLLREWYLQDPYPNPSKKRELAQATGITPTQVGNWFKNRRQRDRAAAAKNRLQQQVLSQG

SIX6 [2] = molecular target: T2, SIX6 (Homo sapiens, UniProt O95475 114-200, L143V)
T2 sequence: T1 sequence with L30V, I54L

SIX6 [3] = molecular target: T3, SIX6 (Homo sapiens, UniProt O95475 114-200, H141N)
T3 sequence: T1 sequence with H28N, I54L

SIX6 [4] = molecular target: T4, SIX6 (Homo sapiens, UniProt O95475 114-200, T165P)
T4 sequence: T1 sequence with T52P, I54L

SIX6 [5] = molecular target: T5, SIX6 (Homo sapiens, UniProt O95475 114-200, L167M)
T5 sequence: T1 sequence with I54M

SIX6 [6] = molecular target: T6, SIX6 (Homo sapiens, UniProt O95475 114-200, L143M)
T6 sequence: T1 sequence with L30M, I54L

SIX6 [7] = molecular target: T7, SIX6 (Homo sapiens, UniProt O95475 114-200, L143I)
T7 sequence: T1 sequence with L30I, I54L

SIX6 [8] = molecular target: T8, SIX6 (Homo sapiens, UniProt O95475 114-200, T165G)
T8 sequence: T1 sequence with T52G, I54L

SIX6 [9] = molecular target: T9, SIX6 (Homo sapiens, UniProt O95475 114-200, T139Q)
T9 sequence: T1 sequence with T26Q, I54L

SIX6 [10] = molecular target: T10, SIX6 (Homo sapiens, UniProt O95475 114-200, T165A)
T10 sequence: T1 sequence with T52A, I54L

SIX6 [11] = molecular target: T11, SIX6 (Homo sapiens, UniProt O95475 114-200, L167V)
T11 sequence: T1 sequence with I54V

SIX6 [12] = molecular target: T12, SIX6 (Homo sapiens, UniProt O95475 114-200)
T12 sequence: T1 sequence with I54L

SIX6 [13] = molecular target: T13, SIX6 (Homo sapiens, UniProt O95475 114-200, T165I)
T13 sequence: T1 sequence with T52I, I54L

| Sequence | binding signal (SIX6 [1]) | binding signal (SIX6 [2]) | binding signal (SIX6 [3]) | binding signal (SIX6 [4]) | binding signal (SIX6 [5]) | binding signal (SIX6 [6]) | binding signal (SIX6 [7]) | binding signal (SIX6 [8]) | binding signal (SIX6 [9]) | binding signal (SIX6 [10]) | binding signal (SIX6 [11]) | binding signal (SIX6 [12]) | binding signal (SIX6 [13]) |
| --- | --- | --- | --- | --- | --- | --- | --- | --- | --- | --- | --- | --- | --- |
| CTCGATAC | 10.6 upbm affinity estimate (log intensity, higher = more binding, comparable within an allelic series) | 10 upbm affinity estimate (log intensity, higher = more binding, comparable within an allelic series) | 10.6 upbm affinity estimate (log intensity, higher = more binding, comparable within an allelic series) | 9.7 upbm affinity estimate (log intensity, higher = more binding, comparable within an allelic series) | 10.2 upbm affinity estimate (log intensity, higher = more binding, comparable within an allelic series) | 10.6 upbm affinity estimate (log intensity, higher = more binding, comparable within an allelic series) | 10.1 upbm affinity estimate (log intensity, higher = more binding, comparable within an allelic series) | 10.8 upbm affinity estimate (log intensity, higher = more binding, comparable within an allelic series) | 10.8 upbm affinity estimate (log intensity, higher = more binding, comparable within an allelic series) | 10.6 upbm affinity estimate (log intensity, higher = more binding, comparable within an allelic series) | 10.4 upbm affinity estimate (log intensity, higher = more binding, comparable within an allelic series) | 10.6 upbm affinity estimate (log intensity, higher = more binding, comparable within an allelic series) | 10.5 upbm affinity estimate (log intensity, higher = more binding, comparable within an allelic series) |
| ATGATATC | 11.4 upbm affinity estimate (log intensity, higher = more binding, comparable within an allelic series) | 10.5 upbm affinity estimate (log intensity, higher = more binding, comparable within an allelic series) | 11.5 upbm affinity estimate (log intensity, higher = more binding, comparable within an allelic series) | 9.88 upbm affinity estimate (log intensity, higher = more binding, comparable within an allelic series) | 10.9 upbm affinity estimate (log intensity, higher = more binding, comparable within an allelic series) | 11.2 upbm affinity estimate (log intensity, higher = more binding, comparable within an allelic series) | 10.6 upbm affinity estimate (log intensity, higher = more binding, comparable within an allelic series) | 11.6 upbm affinity estimate (log intensity, higher = more binding, comparable within an allelic series) | 11.5 upbm affinity estimate (log intensity, higher = more binding, comparable within an allelic series) | 11.4 upbm affinity estimate (log intensity, higher = more binding, comparable within an allelic series) | 11.4 upbm affinity estimate (log intensity, higher = more binding, comparable within an allelic series) | 11.3 upbm affinity estimate (log intensity, higher = more binding, comparable within an allelic series) | 11.2 upbm affinity estimate (log intensity, higher = more binding, comparable within an allelic series) |
| ACCGCGCC | 8.84 upbm affinity estimate (log intensity, higher = more binding, comparable within an allelic series) | 8.82 upbm affinity estimate (log intensity, higher = more binding, comparable within an allelic series) | 8.81 upbm affinity estimate (log intensity, higher = more binding, comparable within an allelic series) | 8.88 upbm affinity estimate (log intensity, higher = more binding, comparable within an allelic series) | 8.85 upbm affinity estimate (log intensity, higher = more binding, comparable within an allelic series) | 8.81 upbm affinity estimate (log intensity, higher = more binding, comparable within an allelic series) | 8.86 upbm affinity estimate (log intensity, higher = more binding, comparable within an allelic series) | 8.91 upbm affinity estimate (log intensity, higher = more binding, comparable within an allelic series) | 8.95 upbm affinity estimate (log intensity, higher = more binding, comparable within an allelic series) | 8.82 upbm affinity estimate (log intensity, higher = more binding, comparable within an allelic series) | 8.78 upbm affinity estimate (log intensity, higher = more binding, comparable within an allelic series) | 8.78 upbm affinity estimate (log intensity, higher = more binding, comparable within an allelic series) | 8.84 upbm affinity estimate (log intensity, higher = more binding, comparable within an allelic series) |
| ATGGGGGC | 8.95 upbm affinity estimate (log intensity, higher = more binding, comparable within an allelic series) | 8.73 upbm affinity estimate (log intensity, higher = more binding, comparable within an allelic series) | 9.01 upbm affinity estimate (log intensity, higher = more binding, comparable within an allelic series) | 8.77 upbm affinity estimate (log intensity, higher = more binding, comparable within an allelic series) | 8.95 upbm affinity estimate (log intensity, higher = more binding, comparable within an allelic series) | 8.95 upbm affinity estimate (log intensity, higher = more binding, comparable within an allelic series) | 8.81 upbm affinity estimate (log intensity, higher = more binding, comparable within an allelic series) | 8.95 upbm affinity estimate (log intensity, higher = more binding, comparable within an allelic series) | 9.11 upbm affinity estimate (log intensity, higher = more binding, comparable within an allelic series) | 8.97 upbm affinity estimate (log intensity, higher = more binding, comparable within an allelic series) | 8.97 upbm affinity estimate (log intensity, higher = more binding, comparable within an allelic series) | 8.87 upbm affinity estimate (log intensity, higher = more binding, comparable within an allelic series) | 8.97 upbm affinity estimate (log intensity, higher = more binding, comparable within an allelic series) |
| AGATATCA | 11.4 upbm affinity estimate (log intensity, higher = more binding, comparable within an allelic series) | 10.5 upbm affinity estimate (log intensity, higher = more binding, comparable within an allelic series) | 11.4 upbm affinity estimate (log intensity, higher = more binding, comparable within an allelic series) | 10.1 upbm affinity estimate (log intensity, higher = more binding, comparable within an allelic series) | 10.8 upbm affinity estimate (log intensity, higher = more binding, comparable within an allelic series) | 11 upbm affinity estimate (log intensity, higher = more binding, comparable within an allelic series) | 10.4 upbm affinity estimate (log intensity, higher = more binding, comparable within an allelic series) | 11.2 upbm affinity estimate (log intensity, higher = more binding, comparable within an allelic series) | 11.1 upbm affinity estimate (log intensity, higher = more binding, comparable within an allelic series) | 11.2 upbm affinity estimate (log intensity, higher = more binding, comparable within an allelic series) | 11.2 upbm affinity estimate (log intensity, higher = more binding, comparable within an allelic series) | 11 upbm affinity estimate (log intensity, higher = more binding, comparable within an allelic series) | 11.1 upbm affinity estimate (log intensity, higher = more binding, comparable within an allelic series) |
| ATACACCA | 10.4 upbm affinity estimate (log intensity, higher = more binding, comparable within an allelic series) | 10.1 upbm affinity estimate (log intensity, higher = more binding, comparable within an allelic series) | 10.6 upbm affinity estimate (log intensity, higher = more binding, comparable within an allelic series) | 9.67 upbm affinity estimate (log intensity, higher = more binding, comparable within an allelic series) | 10.2 upbm affinity estimate (log intensity, higher = more binding, comparable within an allelic series) | 10.4 upbm affinity estimate (log intensity, higher = more binding, comparable within an allelic series) | 10.2 upbm affinity estimate (log intensity, higher = more binding, comparable within an allelic series) | 10.8 upbm affinity estimate (log intensity, higher = more binding, comparable within an allelic series) | 10.8 upbm affinity estimate (log intensity, higher = more binding, comparable within an allelic series) | 10.6 upbm affinity estimate (log intensity, higher = more binding, comparable within an allelic series) | 10.2 upbm affinity estimate (log intensity, higher = more binding, comparable within an allelic series) | 10.5 upbm affinity estimate (log intensity, higher = more binding, comparable within an allelic series) | 10.5 upbm affinity estimate (log intensity, higher = more binding, comparable within an allelic series) |
| ATGTATCG | 11 upbm affinity estimate (log intensity, higher = more binding, comparable within an allelic series) | 10.3 upbm affinity estimate (log intensity, higher = more binding, comparable within an allelic series) | 11 upbm affinity estimate (log intensity, higher = more binding, comparable within an allelic series) | 10 upbm affinity estimate (log intensity, higher = more binding, comparable within an allelic series) | 10.6 upbm affinity estimate (log intensity, higher = more binding, comparable within an allelic series) | 10.8 upbm affinity estimate (log intensity, higher = more binding, comparable within an allelic series) | 10.4 upbm affinity estimate (log intensity, higher = more binding, comparable within an allelic series) | 11 upbm affinity estimate (log intensity, higher = more binding, comparable within an allelic series) | 11.1 upbm affinity estimate (log intensity, higher = more binding, comparable within an allelic series) | 11 upbm affinity estimate (log intensity, higher = more binding, comparable within an allelic series) | 10.7 upbm affinity estimate (log intensity, higher = more binding, comparable within an allelic series) | 10.9 upbm affinity estimate (log intensity, higher = more binding, comparable within an allelic series) | 10.8 upbm affinity estimate (log intensity, higher = more binding, comparable within an allelic series) |
